Test results as given in PubChem BioAssay (NCI).
About 79,000 compounds went through this panel and 15% of them were active in at least one assay; those are over-represented in the sample as a whole. The source made the active and inactive calls. Rule as the data show it: active = growth inhibition above about 70%; inactive = the rest.

What was measured:
[1] = NCI Yeast Anticancer Drug Screen. Data for the wt1 strain (AID 149);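 also: 0% = growth of vehicle-treated wt1 cultures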; conditions: S. cerevisiae wt1 strain (SPY 50644) growth inhibition, stronger effect = higher value
How it was run: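 Yeast wt1 strain exposed to compounds; growth inhibition measured relative to vehicle-treated controls.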

[2] = NCI Yeast Anticancer Drug Screen. Data for the rad50EPP+ strain (AID 151);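 also: 0% = growth of vehicle-treated control cultures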; conditions: S. cerevisiae rad50 mutant strain, stronger effect = higher value
How it was run: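 In this screen, rad50EPP+ yeast were exposed to compounds. Growth inhibition was scored against vehicle-treated controls.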

[3] = NCI Yeast Anticancer Drug Screen. Data for the mgt1 strain (AID 153); conditions: S. cerevisiae mgt1 mutant growth inhibition, stronger effect = higher value
How it was run: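 mgt1 strain exposed; growth vs vehicle control recorded as inhibition.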

[4] = NCI Yeast Anticancer Drug Screen. Data for the rad50 strain (AID 155);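 also: 0% = growth of vehicle-only cultures of the same strain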; conditions: S. cerevisiae rad50 strain growth inhibition, stronger effect = higher value
How it was run: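 Yeast carrying a defined DNA repair defect were exposed to test compounds, and growth was compared with vehicle-treated controls to give percent inhibition.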

[5] = NCI Yeast Anticancer Drug Screen. Data for the mec2-1 strain (AID 157); conditions: S. cerevisiae mec2-1 strain, stronger effect = higher value
How it was run: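 Vehicle-treated cultures served as reference for growth inhibition of compound-exposed mec2-1 yeast.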

[6] = NCI Yeast Anticancer Drug Screen. Data for the rad14 strain (AID 159);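 also: 0% = growth of vehicle-treated control cultures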; conditions: S. cerevisiae rad14 strain growth inhibition, stronger effect = higher value
How it was run: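 Yeast cells carrying a defined DNA-repair defect were exposed to compounds, and growth inhibition was calculated relative to vehicle-treated control cultures.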

[7] = NCI Yeast Anticancer Drug Screen. Data for the sgs1 mgt1 strain (AID 161);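 also: 0% = growth of cultures given vehicle only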; conditions: S. cerevisiae sgs1 mgt1 strain, stronger effect = higher value
How it was run: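 Genetically altered yeast, compound exposure, growth inhibition relative to vehicle.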

[8] = NCI Yeast Anticancer Drug Screen. Data for the CLN2oe strain (AID 163);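 also: 0% = growth of vehicle-only control cultures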; conditions: S. cerevisiae CLN2oe strain, stronger effect = higher value
How it was run: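 Inhibition relative to vehicle-treated yeast is reported. Cells: strain with genetic alteration in cell-cycle control, grown with compound.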

[9] = NCI Yeast Anticancer Drug Screen. Data for the cln2 rad14 strain (AID 165);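 also: 0% = growth equal to vehicle treated cultures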; conditions: S. cerevisiae cln2 rad14 strain, stronger effect = higher value
How it was run: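 Each compound was tested on cln2 rad14 yeast. Inhibition of growth was calculated against vehicle-exposed controls.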

[10] = NCI Yeast Anticancer Drug Screen. Data for the bub3 strain (AID 167); conditions: S. cerevisiae bub3 mutant strain, stronger effect = higher value
How it was run: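 Compounds were applied to a genetically altered yeast strain carrying a cell-cycle control defect. Growth inhibition was scored against vehicle-treated controls.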

[11] = NCI Yeast Anticancer Drug Screen. Data for the wt2 strain (AID 169);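 also: 0% = growth of vehicle-treated yeast cultures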; conditions: S. cerevisiae wt2 strain growth inhibition, stronger effect = higher value
How it was run: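 Inhibition of yeast growth was determined after compound treatment, normalised to controls receiving only vehicle.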

[12] = NCI Yeast Anticancer Drug Screen. Data for the mlh1 strain (AID 171);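 also: 0% = growth of vehicle-treated control cultures of the same strain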; conditions: S. cerevisiae mlh1 strain growth inhibition, stronger effect = higher value
How it was run: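 Vehicle-normalised growth inhibition of a repair- or checkpoint-altered yeast strain following compound treatment.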

[13] = NCI Yeast Anticancer Drug Screen. Data for the sgs1 strain (AID 173);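 also: 0% = growth of vehicle-only control cultures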; conditions: S. cerevisiae sgs1 mutant, stronger effect = higher value
How it was run: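 Screen format: yeast with repair or checkpoint alterations, compound exposure, growth read relative to vehicle.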

[14] = NCI Yeast Anticancer Drug Screen. Data for the mlh1 rad18 strain (AID 175); conditions: S. cerevisiae mlh1 rad18 strain growth inhibition, stronger effect = higher value
How it was run: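 Vehicle-treated cultures served as the reference for growth inhibition in a yeast strain carrying DNA damage repair alterations exposed to each compound.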

[15] = NCI Yeast Anticancer Drug Screen. Data for the rad18 strain (AID 177); conditions: S. cerevisiae rad18 mutant growth inhibition, stronger effect = higher value
How it was run: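 Test articles were incubated with altered yeast defective in DNA damage repair. Results are given as inhibition of growth versus vehicle.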

[16] = at 5.0 µM (retest, dose inferred, filed as 0.5)
[17] = at 50.0 µM (retest, dose inferred, filed as 5.0)

Measured: growth inhibition

S=C1NC2=C(CSC/C2=C\c2ccc(Cl)cc2)C(c2ccc(Cl)cc2)N1 (stereo unspecified)
inactive: [1]; at 1.2 µM 8% | [1]; at 3.7 µM 19% | [1]; at 11.0 µM 24% | [1]; at 33.0 µM 61% | [2]; at 1.2 µM -3% | [2]; at 3.7 µM 12% | [2]; at 11.0 µM 12% | [2]; at 33.0 µM 16% | [2]; at 100.0 µM 9% | [3]; at 1.2 µM 29% | [3]; at 3.7 µM 31% | [3]; at 11.0 µM 44% | [4]; at 1.2 µM 20% | [4]; at 3.7 µM 42% | [4]; [16] -9% | [4]; at 11.0 µM 56% | [5]; at 1.2 µM 0% | [5]; at 3.7 µM -1% | [5]; [16] 5% | [5]; at 11.0 µM 24% | [5]; at 33.0 µM 61% | [6]; at 1.2 µM 11% | [6]; at 3.7 µM 26% | [6]; at 11.0 µM 38% | [7]; [16] 6% | [8]; at 1.2 µM -14% | [8]; at 3.7 µM 14% | [8]; at 11.0 µM 28% | [8]; at 33.0 µM 44% | [9]; [16] 11% | [10]; at 1.2 µM -39% | [10]; at 3.7 µM -7% | [10]; [16] -7% | [10]; at 11.0 µM 16% | [10]; at 33.0 µM 56% | [11]; at 1.2 µM 25% | [11]; at 3.7 µM 31% | [11]; at 11.0 µM 39% | [11]; at 33.0 µM 68% | [12]; at 1.2 µM 3% | [12]; at 3.7 µM 26% | [12]; at 11.0 µM 46% | [13]; at 1.2 µM 42% | [13]; at 3.7 µM 45% | [13]; at 11.0 µM 66% | [14]; [16] 16% | [15]; at 1.2 µM 15% | [15]; at 3.7 µM 25% | [15]; at 11.0 µM 28% | [15]; at 33.0 µM 63%
active: [1]; at 100.0 µM 76% | [3]; at 33.0 µM 72% | [3]; at 100.0 µM 82% | [4]; at 33.0 µM 74% | [4]; [17] 94% | [4]; at 50.0 µM 92.9% | [4]; at 100.0 µM 71% | [5]; [17] 95% | [5]; at 50.0 µM 83.7% | [5]; at 100.0 µM 77% | [6]; at 33.0 µM 71% | [6]; at 100.0 µM 74% | [7]; [17] 92% | [7]; at 50.0 µM 96.5% | [8]; at 100.0 µM 71% | [9]; [17] 92% | [9]; at 50.0 µM 95.2% | [10]; [17] 96% | [10]; at 50.0 µM 94.8% | [10]; at 100.0 µM 77% | [11]; at 100.0 µM 83% | [12]; at 33.0 µM 72% | [12]; at 100.0 µM 75% | [13]; at 33.0 µM 84% | [13]; at 100.0 µM 87% | [14]; [17] 96% | [14]; at 50.0 µM 90.7% | [15]; at 100.0 µM 73%

CN(C)CCn1c2ccccc2c2nc3cc4ccccc4cc3nc21
active: [1]; at 33.0 µM 78% | [1]; at 100.0 µM 98% | [2]; at 11.0 µM 88% | [2]; at 33.0 µM 94% | [2]; at 100.0 µM 97% | [3]; at 100.0 µM 98% | [4]; at 11.0 µM 85% | [4]; at 33.0 µM 95% | [4]; [17] 95% | [4]; at 50.0 µM 89% | [4]; at 100.0 µM 98% | [5]; at 33.0 µM 70% | [5]; [17] 99% | [5]; at 50.0 µM 86.6% | [5]; at 100.0 µM 98% | [6]; at 33.0 µM 80% | [6]; at 100.0 µM 99% | [7]; [17] 91% | [7]; at 50.0 µM 88% | [8]; at 100.0 µM 98% | [9]; [17] 94% | [9]; at 50.0 µM 84.3% | [10]; at 33.0 µM 72% | [10]; [17] 95% | [10]; at 50.0 µM 87.6% | [10]; at 100.0 µM 98% | [11]; at 33.0 µM 77% | [11]; at 100.0 µM 98% | [13]; at 33.0 µM 85% | [13]; at 100.0 µM 98% | [14]; [17] 98% | [14]; at 50.0 µM 71.2% | [15]; at 33.0 µM 87% | [15]; at 100.0 µM 98%
inactive: [1]; at 1.2 µM 15% | [1]; at 3.7 µM 23% | [1]; at 11.0 µM 28% | [2]; at 1.2 µM 0% | [2]; at 3.7 µM 38% | [3]; at 1.2 µM -2% | [3]; at 3.7 µM 4% | [3]; at 11.0 µM 14% | [3]; at 33.0 µM 69% | [4]; at 1.2 µM 12% | [4]; at 3.7 µM 34% | [4]; [16] 48% | [5]; at 1.2 µM -18% | [5]; at 3.7 µM -10% | [5]; [16] 26% | [5]; at 11.0 µM 14% | [6]; at 1.2 µM -4% | [6]; at 3.7 µM 7% | [6]; at 11.0 µM 28% | [7]; [16] 10% | [8]; at 1.2 µM 0% | [8]; at 3.7 µM 3% | [8]; at 11.0 µM 21% | [8]; at 33.0 µM 57% | [9]; [16] 30% | [10]; at 1.2 µM -13% | [10]; at 3.7 µM 10% | [10]; [16] 13% | [10]; at 11.0 µM 3% | [11]; at 1.2 µM 18% | [11]; at 3.7 µM 15% | [11]; at 11.0 µM 27% | [13]; at 1.2 µM -2% | [13]; at 3.7 µM 5% | [13]; at 11.0 µM 25% | [14]; [16] 34% | [15]; at 1.2 µM -11% | [15]; at 3.7 µM -10% | [15]; at 11.0 µM 11%
